About 380 (0.12%) of roughly 310,000 compounds were called active.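 The calls were made as follows: active = B-score of the integrated fluorescence ratio above library mean plus 3 SD, and starting fluorescence ratio within library mean plus 5 SD; inactive = the rest.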 Many of the other results were omitted from the sample, so actives are more common in it than they were.

Sequence of Short transient receptor potential channel 6 (Mus musculus) (Q61143 whole entry, looked up): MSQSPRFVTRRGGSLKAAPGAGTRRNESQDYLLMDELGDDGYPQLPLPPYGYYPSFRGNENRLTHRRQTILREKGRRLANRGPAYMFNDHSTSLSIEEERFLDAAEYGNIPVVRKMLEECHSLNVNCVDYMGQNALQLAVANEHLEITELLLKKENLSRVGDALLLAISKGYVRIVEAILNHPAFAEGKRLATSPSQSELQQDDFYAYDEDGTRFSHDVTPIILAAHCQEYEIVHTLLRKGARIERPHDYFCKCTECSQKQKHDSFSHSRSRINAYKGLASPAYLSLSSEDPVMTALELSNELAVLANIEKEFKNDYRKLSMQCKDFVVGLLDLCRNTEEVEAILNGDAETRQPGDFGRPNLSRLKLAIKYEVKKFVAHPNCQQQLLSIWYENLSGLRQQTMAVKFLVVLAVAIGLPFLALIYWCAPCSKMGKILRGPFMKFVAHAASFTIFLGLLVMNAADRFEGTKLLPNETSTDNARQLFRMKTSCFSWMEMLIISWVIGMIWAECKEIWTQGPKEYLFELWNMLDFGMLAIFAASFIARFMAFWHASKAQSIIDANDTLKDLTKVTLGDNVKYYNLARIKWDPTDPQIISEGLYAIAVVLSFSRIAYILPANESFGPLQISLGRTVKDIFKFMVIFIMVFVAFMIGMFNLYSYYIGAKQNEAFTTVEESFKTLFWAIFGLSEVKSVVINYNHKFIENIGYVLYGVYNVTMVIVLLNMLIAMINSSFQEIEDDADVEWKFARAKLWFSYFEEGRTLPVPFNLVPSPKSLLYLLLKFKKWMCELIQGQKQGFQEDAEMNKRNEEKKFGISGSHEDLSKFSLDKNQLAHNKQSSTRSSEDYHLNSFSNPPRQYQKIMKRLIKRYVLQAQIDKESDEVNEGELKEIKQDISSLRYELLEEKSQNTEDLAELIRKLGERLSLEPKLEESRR

The test concerns the target Short transient receptor potential channel 6 (Mus musculus) (UniProt Q61143). Briefly: small molecules opening TRPC6 cation channel – cell-based, HEK293, membrane potential dye, primary screen (AID 2550).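 Also: higher score means more depolarization so channel activation.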 The following applies: HEK293-TRPC6 membrane potential dye fluorescence, at 10 µM; hits give high values.
Consider `CN1CCN(c2cc3c(cc2F)c(=O)c(C(=O)O)cn3CCF)CC1`, for which the B-score entry was “inactive”.
As to `Cc1ccccc1-n1nnnc1SCCCC(=O)c1ccc(F)cc1`, the B-score entry was “inactive”.
With `CCCCN=C(N)/C(C(=O)OCC)=C(\O)c1ccc(OC)cc1` the entry was “inactive”; with `COc1ccc2oc(C(=O)NCC(Cc3ccccc3)N(C)C)c(C)c2c1` (stereo not drawn), “inactive”; with `CCn1cc(C(=O)N2CC=C(c3ccccc3)CC2)c(=O)c2ccc(C)nc21`, “inactive”.
The figure for `CC(C)(C)n1nnnc1C(c1ccc2ncccc2c1)N1CCSCC1` (stereo not drawn) is 12.7 (active).
Turning to `Cc1cccc(CCNS(=O)(=O)c2ccc3c(c2)NC(=O)CO3)c1`, the B-score result was “inactive”.
With `O=C(Nc1cc(-c2nn(CC(=O)N3CCCCC3)c(=O)c3ccccc23)ccc1N1CCOCC1)c1ccc(Cl)cc1` the entry was “inactive”; with `CC1CCCCC1NC(=O)CSc1nnc(-c2ccncc2)n1CCCN(C)C` (stereo not drawn), “inactive”; with `CC(NCc1ccccc1OC1CCCC1)c1ccccc1` (stereo not drawn), 14.5 (active).
The entry for `CC(=O)N/C(=C/c1ccc(Cl)cc1)C(=O)NCCc1c[nH]c2ccccc12` is “inactive”; for `CC(=O)c1ccc(NC(=O)C(C)NCc2ccc(Cl)cc2)cc1` (stereo not drawn) it is “inactive”; for `O=C(COc1ccc2ccc(=O)oc2c1)NCC(O)c1ccccc1` (stereo not drawn) it is “inactive”.
The entry for `O=C(O)CCn1c(SCc2cc(=O)n3ccccc3n2)nc2ccsc2c1=O` is “inactive”; for `CCOC(=O)N1CCN(C(=O)CSc2nc(=O)n3cccc(C)c3n2)CC1` it is “inactive”; for `COc1cc(OC)c(C2=NOC(C(=O)Nc3c(C)n(C)n(-c4ccccc4)c3=O)C2)cc1Cl` (stereo not drawn) it is “inactive”.
Take `CCN1C(=NCCc2cccnc2)N[C@@H](c2ccccc2)[C@H](C(=O)OC)[C@H]1C`: the B-score result was “inactive”.
With `CCn1ccnc1CN1CCCC(C(=O)c2ccc3c4c(cccc24)CC3)C1` (stereo not drawn) the entry was “inactive”.
The entry for `Cn1c(SCC(=O)Nc2ccc(Cl)cc2)nc(O)cc1=O` is “inactive”; for `CN1C(CC(=O)Nc2ccc(Br)cc2)c2ccccc2CC1(C)C` (stereo not drawn) it is “inactive”; for `CCC(C)N1C(=O)S/C(=C/c2ccc(Sc3nc4ccccc4[nH]3)o2)C1=O` (stereo not drawn) it is “inactive”.
Regarding `CCCCn1c(N)c(N(CCOC)C(=O)c2cccc(OCc3ccccc3)c2)c(=O)[nH]c1=O`, the B-score result was “inactive”.
For the compound `Cc1c(S(=O)(=O)NC(C)c2ccccc2)c(=O)n(C)c(=O)n1C` (stereo not drawn), the B-score result was “inactive”.
`CCOCCCN(C)C1CCN(C(=O)c2oc3ccccc3c2NC(=O)Cc2cccc([N+](=O)[O-])c2)CC1`: the B-score entry is “inactive”.
The entry for `Cc1ccc(Cl)cc1N1CCN(C(=O)c2cccc3c(=O)c(C)c(-c4ccccc4)oc23)CC1` is “inactive”.
In the case of `O=C(Nc1ccc(N2CCCC2=O)cc1)c1cncc(Br)c1`, the B-score result is “inactive”.
With `COc1ccc(C(C)C)cc1S(=O)(=O)Nc1ncn[nH]1` the entry was “inactive”; with `Cc1ccc(NC(=O)C2CCN(S(=O)(=O)c3ccc4c(c3)NC(=O)CO4)CC2)cc1C`, “inactive”; with `CCC(C(=O)OC)n1cnc2scc(-c3ccc(C)cc3)c2c1=O` (stereo not drawn), “inactive”.
Regarding `CC(=O)c1c(C)[nH]c(C(=O)N2CCN(S(=O)(=O)c3ccc(F)c(F)c3)CC2)c1C`, the B-score entry was “inactive”.
With `O=C(N/N=C/c1ccc(Cl)c(Cl)c1)c1ccc2nc[nH]c2c1` the entry was “inactive”; with `Nc1[nH][nH]c(=O)c1N=Nc1ccc2c(c1)OCO2`, “inactive”; with `CN1CCN(CCCCOc2ccccc2-c2ccccc2)CC1`, “inactive”.
The entry for `Cc1sc(NC(=O)C2C3CCC(O3)C2C(=O)O)c(C(=O)OC(C)C)c1-c1ccc(Cl)cc1` (stereo not drawn) is “inactive”; for `N#Cc1ccc(-c2ccc(Cl)cc2)nc1Oc1ccc(F)cc1` it is “inactive”.
The entry for `C=CCc1cc(S(=O)(=O)c2ccc(O)c(CC=C)c2)ccc1O` is “inactive”; for `CC(O)c1ccc(OCCN(C)c2ccccn2)cc1` (stereo not drawn) it is “inactive”; for `CCOC(=O)c1nc(-c2ccc3c(c2)OCO3)[nH]c1C` it is “inactive”.
In the case of `CC(C)(C)n1nnnc1C(c1ccccc1F)N1CCN(C(=O)c2ccco2)CC1` (stereo not drawn), the B-score result is “inactive”.
With `O=C(NCCS(=O)(=O)NCc1ccc(Cl)cc1)c1ccccc1` the entry was “inactive”.
The entry for `COc1ccc2[nH]c(=O)c(CNc3ccc(C)c(C)c3)cc2c1` is “inactive”; for `Cc1nc2c(-c3ccc(F)cc3)c(C)nn2c(C)c1CCC(=O)NCc1ccco1` it is “inactive”; for `Cn1c(-c2ccc(C(=O)c3ccccc3)s2)nc2ccccc21` it is “inactive”.
Take `COc1cc2c(cc1OC)C(C(=O)NCc1ccco1)C1c3ccccc3CCN1C2=O` (stereo not drawn): the B-score entry is “inactive”.
The entry for `COc1ccc(NC(=O)c2oc3ccc(S(=O)(=O)N4CCOCC4)cc3c2C)cc1` is “inactive”.
With `Cc1cc(Nc2ccc(C(=O)N3CCCCC3)cc2)c2cccc(C)c2n1` the entry was “inactive”.
Consider `FC(F)(F)c1cccc(-c2cc3ccccc3nc2N2CCCC2)c1`, for which the B-score result is “inactive”.
With `Cc1ccc(NC(=O)c2sc3nc(N)c(C#N)cc3c2N)cc1` the entry was “inactive”.
With `Cc1cc(C)nc(SC(C)C(=O)N/N=C/c2cccs2)n1` (stereo not drawn) the entry was “inactive”.
The entry for `O=[N+]([O-])c1ccccc1N/N=C1\CCc2ccccc21` is “inactive”; for `Cc1ccc(S(=O)(=O)c2nnn3c2nc(N2CCN(c4ccccn4)CC2)c2ccccc23)cc1` it is “inactive”; for `COC(=O)c1ccc(NC(=O)CSc2nnc(-c3ccncc3)n2C)cc1` it is 12.9 (active).
`CCOC(=O)CSC1=N/C(=C/c2ccc(-n3cncn3)cc2)C(=O)N1C(C)=O`: the B-score entry was “inactive”.
The entry for `CCc1ccc2nc(Nc3ncc(C(C)=O)c(C)n3)nc(C)c2c1` is “inactive”; for `CCOc1ccc(S(=O)(=O)N2CCC(C(=O)NCc3ccccn3)CC2)cc1Cl` it is “inactive”; for `Oc1ccc(CNc2ccccc2O)cc1` it is “inactive”.
As to `Cc1nn(-c2ccccc2)c2sc(C(=O)N(Cc3ccco3)C(C)C(=O)NC(C)(C)C)cc12` (stereo not drawn), the B-score entry is “inactive”.
The entry for `COc1ccc(CN2CCC(c3nc4ccc(Cl)cc4[nH]3)CC2)cc1` is “inactive”; for `COCCNC(=O)/C(C#N)=C/c1nc(N(C)C)n(-c2ccc(F)cc2)c1Cl` it is “inactive”; for `O=S(=O)(NC(=S)Nc1ccccc1)c1ccc(F)cc1` it is “inactive”.
The entry for `C#CC(C)(C)NC(=O)c1cnc(-c2ccccc2)nc1-c1ccccc1` is “inactive”; for `O=C(COc1ccc(S(=O)(=O)N2CCOCC2)cc1Cl)N1CCOCC1` it is “inactive”; for `O=C1C2C3C=CC(C4CC34)C2C(=O)N1/N=C/c1ccc(-c2ccccc2[N+](=O)[O-])o1` (stereo not drawn) it is “inactive”.
`Cc1cc2c(cc1C)[n+](C)cn2CC(O)COCC1CC=CCC1` (stereo not drawn): the B-score result is “inactive”.
The entry for `CN(C(=O)CC(NC(=O)c1ccccc1)(c1ccccc1)c1ccccc1)c1ccccc1` is “inactive”; for `COc1ccc(-c2nnc(NC(=O)CS(=O)(=O)c3ccc(Cl)cc3)o2)c(OC)c1` it is 13.4 (active); for `CN(C)c1ccc(/C=C2\NC(=S)N(Cc3ccccc3)C2=O)cc1` it is 22.1 (active).
On to `CC(C)NC(=O)c1ccc(Sc2ccccc2)c([N+](=O)[O-])c1`, for which the B-score result was “inactive”.

The record behind these values is PubChem BioAssay AID2550 (Johns Hopkins Ion Channel Center, 2010).
